Consider eleven compounds from PubChem BioAssay (EPA / NIEHS).

As a reminder, the AC50 is the concentration giving half of the maximal activity seen.

Molecules are shown by their SMILES. Where “and” joins values, the source holds several entries; their conditions need not be identical. Equal values may be shown once. Results filed as inconclusive are left out. Calls of active or inactive are those of the source. Rule for the calls, unless noted: active = hit-call score of the fitted dose curve at least 0.9, where 1 is the maximum; inconclusive = response in the unintended direction; inactive = score below 0.9.

For assay [1], the target named is human Serotonin Transporter (SERT), SLC6A4 (gene 6532) (UniProt P31645). Briefly: NVS_TR_hSERT: NovaScreen (NVS) Transporter Assay for human Serotonin Transporter (SERT) (AID 2283372). The essentials: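 Radioligand binding to native SERT in human platelet membranes, read by filter-based scintillation counting 1 h after dosing. Primary screen in duplicate at 25 uM; actives followed up in concentration series; loss of signal versus DMSO baseline.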

In assay [2] the test system is rat Norepinephrine Transporter (NET), gene 83511. The assay is described as follows: NVS_TR_rNET: NovaScreen (NVS) Transporter Assay for rat Norepinephrine Transporter (NET) (AID 2283373). The essentials: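 Rat forebrain membranes; radioligand binding measured by filter-based scintillation counting 1 hour after dosing. Loss of specific binding versus DMSO baseline scored; primary screen in duplicate at 25 uM, actives followed up in concentration series.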

Assay [3] concerns the target human Dopamine Transporter (DAT), SLC6A3 (gene 6531) (UniProt Q01959). Briefly: NVS_TR_hDAT: NovaScreen (NVS) Transporter Assay for human Dopamine Transporter (DAT) (AID 2283374).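 Note: activity means loss of bound radioligand signal relative to DMSO.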 The essentials:
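Cell-free radioligand binding to extracted human DAT protein, read 1 h after dosing by filter-based scintillation counting. Loss of specific binding scored against DMSO baseline; primary screen in duplicate at 25 uM, actives then run in concentration series.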

For assay [4], the target named is rat Serotonin Transporter (SERT), Slc6a4 (gene 25553) (UniProt P31652). Briefly: NVS_TR_rSERT: NovaScreen (NVS) Transporter Assay for rat Serotonin Transporter (SERT) (AID 2283375). The essentials: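 Radioligand binding with competitive displacement on rat forebrain membrane preparations, counted by filtration and scintillation after 1 h. Primary single-point duplicates at 25 uM; active chemicals followed up in concentration-response. DMSO served as baseline.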

Assay [5] deals with human Norepinephrine Transporter (NET), SLC6A2 (gene 6530) (UniProt P23975). Briefly: NVS_TR_hNET: NovaScreen (NVS) Transporter Assay for human Norepinephrine Transporter (NET) (AID 2283377).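 Note: cell-free membrane protein extracted from CHO cells expressing human NET.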 The essentials: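 Radioligand binding to human NET in cell-free CHO-derived protein preparations, read by filter-based scintillation counting 1 hour after dosing. Loss of signal versus DMSO baseline indicated displacement; primary screening in duplicate at 25 uM, actives then titrated.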

Assay [6] deals with Estrogen receptor beta (Homo sapiens) (UniProt Q92731). The assay is described as follows: OT_ER_ERbERb_1440: Odyssey Thera (OT) 24-hour HEK293T Protein-Complementation Assay for Estrogen Receptor-beta/-beta Homodimer (AID 2283380).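 Note: fluorescence gain from ER beta LBD homodimer complementation read by laser scanning cytometry; scored as signal increase over DMSO baseline for both agonists and antagonists.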 The essentials:
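HEK293T cells stably expressing human ER-beta LBD (aa 310-547) PCA homodimer pair, dosed 24 h; formaldehyde-fixed, Draq5-stained. Readout: increase in nuclear (agonist) or nuclear plus cytoplasmic (antagonist) fluorescence intensity versus DMSO, gain-of-signal fitting.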

Assay [7] addresses Estrogen receptor (Homo sapiens) (UniProt P03372). Briefly: OT_ERa_GFPERaERE_0120: Odyssey Thera (OT) 2-hour HeLa Transcription Induction Assay for Estrogen Receptor (AID 2283382). The essentials: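 HeLa, 384-well, 2 h chemical exposure; GFP reporter induction (ERE), fluorescence microscopy; high content image analysis; positive fitting direction vs DMSO.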
For assay [8], the target named is Retinoic acid receptor RXR-alpha (Homo sapiens) (UniProt P19793). The assay is described as follows: OT_NURR1_NURR1RXRa_1440: Odyssey Thera (OT) 24-hour HEK293T Protein Complementation Assay for Nurr1/retinoid X receptor (RXR) (AID 2283386). The essentials:
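Interaction of Nurr1 with RXRα brings fused reporter fragments together in human HEK293T cells, restoring a functional reporter. Fluorescence intensity is measured 24 h after chemical treatment, and values are analysed in the positive direction against DMSO.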

In assay [9] the target is Peroxisome proliferator-activated receptor gamma (Homo sapiens) (UniProt P37231). Briefly: OT_PPARg_PPARgSRC1_0480: Odyssey Thera (OT) 8-hour Protein-Complementation Assay for Peroxisome Proliferator-activated Receptor Gamma / SRC-1 Co-activator (AID 2283387).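 Note: nuclear to cytoplasmic split Venus YFP fluorescence ratio reporting PPARg SRC-1 interaction.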 The essentials:
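Protein-fragment complementation of split Venus YFP reports PPARg/SRC-1 interaction in HEK293T (transfected 48 h before treatment), exposed 8 h. Readout: N/C fluorescence ratio at 488 nm from imaging, Draq5 for segmentation, positive fit relative to DMSO.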

For assay [10] the target is unchanged. Briefly: OT_PPARg_PPARgSRC1_1440: Odyssey Thera (OT) 24-hour Protein-Complementation Assay for Peroxisome Proliferator-activated Receptor Gamma/ SRC-1 Co-activator (AID 2283388).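 Note: nuclear to cytoplasmic ratio of reconstituted Venus YFP fluorescence in fixed imaged cells.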 The essentials:
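Readout is the 488 nm N/C fluorescence ratio from fixed, Draq5-stained HEK293T cells after 24 h compound exposure. Cells carried transiently transfected PPARg and SRC-1 fused to Venus fragments, transfected 48 h before treatment.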

For assay [11], the target named is Agonist Androgen Response Element (ARE), AR (gene 367) (UniProt P10275). Briefly: OT_AR_ARELUC_AG_1440: Odyssey Thera (OT) 24-hour CHO-K1 Luciferase Assay for Agonist Androgen Response Element (ARE) (AID 2283379). The essentials:
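Seed CHO-K1 cells; dose compounds for 24 h; add D-luciferin plus ATP in PBS; read luminescence. Signal increase relative to vehicle defines agonist activity, with at least 3 replicate wells per sample.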

The target in assay [12] is Retinoic acid receptor RXR-alpha (Homo sapiens) (UniProt P19793). Briefly: OT_NURR1_NURR1RXRa_0480: Odyssey Thera (OT) 8-hour HEK293T Protein Complementation Assay for Nurr1/retinoid X receptor (RXR) (AID 2283385). The essentials:
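8 h compound exposure, HEK293T; Nurr1/RXRα fragment complementation; fluorescence intensity; positive fitting direction vs DMSO baseline.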

In assay [13] the target is Bile acid receptor (Homo sapiens) (UniProt Q96RI1). The assay is described as follows: OT_FXR_FXRSRC1_0480: Odyssey Thera (OT) 8-hour HEK293T Protein-Complementation Assay for Farnesoid X receptor/SRC-1 Co-activator (AID 2283383). The essentials:
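Human kidney HEK293T cells carried FXR/SRC-1 fragment-complementation constructs. Compounds were added and incubated 8 h. Reporter reassembly upon receptor–co-activator interaction was then quantified by fluorescence, with curves fitted in the positive direction relative to DMSO.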

For assay [14] the target is unchanged. Briefly: OT_FXR_FXRSRC1_1440: Odyssey Thera (OT) 24-hour HEK293T Protein-Complementation Assay for Farnesoid X receptor/SRC-1 Co-activator (AID 2283384). The essentials:
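Compounds are applied to human kidney HEK293T cells expressing bait and prey fused to reporter protein fragments; after 24 h, reconstituted reporter fluorescence is measured. Activity is fitted as signal gain over DMSO.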

The nature of assay [15]: CEETOX_H295R_11DCORT: CeeTox H295R High-throughput Steroidogenesis Assay for 11-Deoxycortisol (11DCORT) (AID 2283432; active = hit-call score of the fitted dose curve at least 0.9, where 1 is the maximum; inactive = score below 0.9). The note with it: actives raise or lower the signal. The essentials: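 Human adrenal H295R cells were prestimulated with 10 uM forskolin for 48 h, then exposed to test chemical (0.1% DMSO final) for 48 h. Medium 11-deoxycortisol was quantified by MTBE extraction and HPLC-MS/MS; bidirectional fitting relative to DMSO.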

Assay [16] can be described thus: CEETOX_H295R_OHPREG: CeeTox H295R High-throughput Steroidogenesis Assay for OH-Pregnenolone (OHPREG) (AID 2283434; active = hit-call score of the fitted dose curve at least 0.9, where 1 is the maximum; inactive = score below 0.9). The note with it: actives raise or lower the signal. The essentials:
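Human adrenal H295R cells were prestimulated 48 h with 10 uM forskolin, then exposed 48 h to chemical in 0.1% DMSO. Medium 17alpha-hydroxypregnenolone was quantified by HPLC-MS/MS after MTBE extraction; bidirectional fitting versus DMSO baseline.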

Assay [17] is described as follows: CEETOX_H295R_OHPROG: CeeTox H295R High-throughput Steroidogenesis Assay for OH-Progesterone (OHPROG) (AID 2283435; active = hit-call score of the fitted dose curve at least 0.9, where 1 is the maximum; inactive = score below 0.9). The note with it: actives raise or lower the signal. The essentials: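 H295R, 10 uM forskolin prestim 48 h; cmpd in 0.1% DMSO 48 h; medium MTBE-extracted, HPLC-MS/MS for OH-progesterone; 7-pt std curve; bidirectional fit vs DMSO; MTT viability, chemicals diluted until viability >/=70%.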

A short description of assay [18]: CEETOX_H295R_CORTISOL: CeeTox H295R High-throughput Steroidogenesis Assay for Cortisol (AID 2283438; active = hit-call score of the fitted dose curve at least 0.9, where 1 is the maximum; inactive = score below 0.9;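 note: cortisol secreted into medium quantified by LC-MS/MS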). Particulars: actives raise or lower the signal. The essentials:
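Forskolin 10 uM 48 h prestim → test cmpd in DMSO (0.1% final) 48 h → medium MTBE-extracted → LC-MS/MS cortisol vs 7-pt std curve. Gain/loss of signal fitted vs DMSO. MTT viability in same wells.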

rat Serotonin Transporter (SERT), Slc6a4 (gene 25553), sequence (P31652 whole entry, looked up): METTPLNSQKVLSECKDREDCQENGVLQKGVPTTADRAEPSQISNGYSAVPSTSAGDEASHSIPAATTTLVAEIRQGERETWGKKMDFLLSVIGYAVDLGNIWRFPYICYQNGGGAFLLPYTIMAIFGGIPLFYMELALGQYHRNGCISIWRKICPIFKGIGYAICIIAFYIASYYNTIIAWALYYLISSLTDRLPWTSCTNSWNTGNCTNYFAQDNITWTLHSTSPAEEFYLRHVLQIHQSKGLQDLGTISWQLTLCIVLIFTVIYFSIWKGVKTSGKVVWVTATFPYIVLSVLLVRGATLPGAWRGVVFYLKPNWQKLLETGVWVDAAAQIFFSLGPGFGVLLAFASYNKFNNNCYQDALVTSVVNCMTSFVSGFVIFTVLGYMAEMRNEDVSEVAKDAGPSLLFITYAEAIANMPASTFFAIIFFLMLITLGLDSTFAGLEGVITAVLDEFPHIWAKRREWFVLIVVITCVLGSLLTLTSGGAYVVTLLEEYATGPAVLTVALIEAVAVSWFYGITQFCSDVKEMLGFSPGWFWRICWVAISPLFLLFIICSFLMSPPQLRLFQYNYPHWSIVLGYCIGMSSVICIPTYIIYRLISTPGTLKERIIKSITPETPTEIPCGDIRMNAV
human Dopamine Transporter (DAT), SLC6A3 (gene 6531), sequence (Q01959 whole entry, looked up): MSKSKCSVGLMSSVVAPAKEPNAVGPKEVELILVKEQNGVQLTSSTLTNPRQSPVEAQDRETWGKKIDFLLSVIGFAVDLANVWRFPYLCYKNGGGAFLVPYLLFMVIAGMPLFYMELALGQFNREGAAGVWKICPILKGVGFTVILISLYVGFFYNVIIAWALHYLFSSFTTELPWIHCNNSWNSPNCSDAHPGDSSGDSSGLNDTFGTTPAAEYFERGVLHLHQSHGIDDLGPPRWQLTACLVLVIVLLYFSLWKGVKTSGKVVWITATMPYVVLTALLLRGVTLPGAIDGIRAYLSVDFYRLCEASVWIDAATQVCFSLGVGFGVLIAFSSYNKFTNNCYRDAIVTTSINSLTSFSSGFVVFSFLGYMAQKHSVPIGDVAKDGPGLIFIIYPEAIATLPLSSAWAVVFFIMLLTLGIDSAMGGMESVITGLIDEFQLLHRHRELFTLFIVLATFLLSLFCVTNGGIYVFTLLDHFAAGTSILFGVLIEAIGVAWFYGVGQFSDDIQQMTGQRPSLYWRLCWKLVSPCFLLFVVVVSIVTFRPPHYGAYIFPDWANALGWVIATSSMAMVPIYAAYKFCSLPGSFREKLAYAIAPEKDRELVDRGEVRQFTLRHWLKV
human Norepinephrine Transporter (NET), SLC6A2 (gene 6530), sequence (P23975 whole entry, looked up): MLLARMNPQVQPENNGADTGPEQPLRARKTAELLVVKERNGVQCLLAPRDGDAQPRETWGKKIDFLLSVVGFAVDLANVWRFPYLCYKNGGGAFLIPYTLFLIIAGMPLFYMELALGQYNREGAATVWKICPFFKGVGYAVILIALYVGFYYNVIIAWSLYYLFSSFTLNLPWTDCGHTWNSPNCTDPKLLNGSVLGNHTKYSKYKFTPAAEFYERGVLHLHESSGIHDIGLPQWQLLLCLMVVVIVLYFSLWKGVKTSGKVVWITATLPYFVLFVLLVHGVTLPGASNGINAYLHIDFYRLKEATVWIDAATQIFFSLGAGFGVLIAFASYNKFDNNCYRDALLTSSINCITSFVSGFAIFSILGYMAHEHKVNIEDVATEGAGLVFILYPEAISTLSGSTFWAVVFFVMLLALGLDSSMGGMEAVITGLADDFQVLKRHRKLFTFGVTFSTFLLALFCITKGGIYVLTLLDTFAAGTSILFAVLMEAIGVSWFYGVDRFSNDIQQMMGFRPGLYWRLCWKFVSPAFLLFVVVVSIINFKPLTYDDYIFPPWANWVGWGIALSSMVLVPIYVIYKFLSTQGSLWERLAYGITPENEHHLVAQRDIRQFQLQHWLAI
Peroxisome proliferator-activated receptor gamma (Homo sapiens), sequence (P37231 whole entry, looked up, the tested form may be a part): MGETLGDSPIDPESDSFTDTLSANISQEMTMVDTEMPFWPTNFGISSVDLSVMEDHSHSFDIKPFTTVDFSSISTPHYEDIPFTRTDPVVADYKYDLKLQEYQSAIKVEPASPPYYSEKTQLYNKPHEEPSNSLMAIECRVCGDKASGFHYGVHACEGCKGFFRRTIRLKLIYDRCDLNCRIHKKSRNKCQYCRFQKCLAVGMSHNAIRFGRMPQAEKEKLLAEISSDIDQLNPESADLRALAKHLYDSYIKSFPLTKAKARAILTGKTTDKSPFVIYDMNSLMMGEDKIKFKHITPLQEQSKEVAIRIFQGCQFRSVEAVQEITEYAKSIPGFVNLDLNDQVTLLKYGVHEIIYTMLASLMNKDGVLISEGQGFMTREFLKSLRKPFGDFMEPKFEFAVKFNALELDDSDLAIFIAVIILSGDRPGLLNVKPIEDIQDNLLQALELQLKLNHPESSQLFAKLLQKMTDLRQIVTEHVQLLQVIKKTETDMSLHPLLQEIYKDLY
human Serotonin Transporter (SERT), SLC6A4 (gene 6532), sequence (P31645 whole entry, looked up): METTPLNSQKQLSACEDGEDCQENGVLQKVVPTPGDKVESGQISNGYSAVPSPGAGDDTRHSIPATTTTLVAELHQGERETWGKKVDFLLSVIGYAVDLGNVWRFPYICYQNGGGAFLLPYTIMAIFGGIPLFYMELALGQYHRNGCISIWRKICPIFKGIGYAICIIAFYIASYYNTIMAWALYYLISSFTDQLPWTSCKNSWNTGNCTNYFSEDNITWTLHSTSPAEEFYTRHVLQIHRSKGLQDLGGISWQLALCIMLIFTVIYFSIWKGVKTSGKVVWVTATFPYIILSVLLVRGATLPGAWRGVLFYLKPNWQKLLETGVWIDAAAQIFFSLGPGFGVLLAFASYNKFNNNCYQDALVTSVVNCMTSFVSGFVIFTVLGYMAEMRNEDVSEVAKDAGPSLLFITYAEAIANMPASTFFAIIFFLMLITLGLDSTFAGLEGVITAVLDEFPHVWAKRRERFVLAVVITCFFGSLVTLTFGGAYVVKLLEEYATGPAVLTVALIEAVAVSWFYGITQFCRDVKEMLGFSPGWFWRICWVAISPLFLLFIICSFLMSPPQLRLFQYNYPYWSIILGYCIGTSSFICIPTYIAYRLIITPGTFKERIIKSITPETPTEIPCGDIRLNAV
Estrogen receptor (Homo sapiens), sequence (P03372 whole entry, looked up): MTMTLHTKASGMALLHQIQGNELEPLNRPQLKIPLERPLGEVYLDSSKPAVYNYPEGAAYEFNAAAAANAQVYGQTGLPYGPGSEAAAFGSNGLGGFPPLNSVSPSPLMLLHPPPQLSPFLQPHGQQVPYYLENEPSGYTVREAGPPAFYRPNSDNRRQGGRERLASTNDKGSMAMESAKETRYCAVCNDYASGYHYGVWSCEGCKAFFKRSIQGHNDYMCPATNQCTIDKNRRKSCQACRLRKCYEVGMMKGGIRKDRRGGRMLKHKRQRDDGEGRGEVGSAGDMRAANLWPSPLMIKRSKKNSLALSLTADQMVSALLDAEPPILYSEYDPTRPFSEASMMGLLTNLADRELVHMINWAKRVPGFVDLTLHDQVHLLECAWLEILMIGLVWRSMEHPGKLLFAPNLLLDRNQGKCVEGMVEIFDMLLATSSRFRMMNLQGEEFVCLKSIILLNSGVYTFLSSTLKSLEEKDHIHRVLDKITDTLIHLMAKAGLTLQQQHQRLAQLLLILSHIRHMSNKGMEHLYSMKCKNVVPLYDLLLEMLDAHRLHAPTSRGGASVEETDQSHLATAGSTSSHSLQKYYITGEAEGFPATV
Retinoic acid receptor RXR-alpha (Homo sapiens), sequence (P19793 whole entry, looked up, the tested form may be a part): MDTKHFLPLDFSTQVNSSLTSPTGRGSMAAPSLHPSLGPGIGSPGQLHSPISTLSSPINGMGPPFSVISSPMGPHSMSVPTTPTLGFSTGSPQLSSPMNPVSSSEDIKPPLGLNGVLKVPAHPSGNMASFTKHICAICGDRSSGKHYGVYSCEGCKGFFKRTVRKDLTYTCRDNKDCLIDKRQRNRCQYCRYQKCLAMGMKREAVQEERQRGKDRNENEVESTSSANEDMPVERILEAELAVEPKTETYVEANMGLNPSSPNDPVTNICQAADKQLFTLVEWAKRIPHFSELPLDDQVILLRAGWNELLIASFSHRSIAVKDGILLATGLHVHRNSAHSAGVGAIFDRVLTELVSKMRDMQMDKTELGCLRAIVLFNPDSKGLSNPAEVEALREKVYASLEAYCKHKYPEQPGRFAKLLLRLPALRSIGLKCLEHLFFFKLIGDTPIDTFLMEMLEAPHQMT
Estrogen receptor beta (Homo sapiens), sequence (Q92731 whole entry, looked up, the tested form may be a part): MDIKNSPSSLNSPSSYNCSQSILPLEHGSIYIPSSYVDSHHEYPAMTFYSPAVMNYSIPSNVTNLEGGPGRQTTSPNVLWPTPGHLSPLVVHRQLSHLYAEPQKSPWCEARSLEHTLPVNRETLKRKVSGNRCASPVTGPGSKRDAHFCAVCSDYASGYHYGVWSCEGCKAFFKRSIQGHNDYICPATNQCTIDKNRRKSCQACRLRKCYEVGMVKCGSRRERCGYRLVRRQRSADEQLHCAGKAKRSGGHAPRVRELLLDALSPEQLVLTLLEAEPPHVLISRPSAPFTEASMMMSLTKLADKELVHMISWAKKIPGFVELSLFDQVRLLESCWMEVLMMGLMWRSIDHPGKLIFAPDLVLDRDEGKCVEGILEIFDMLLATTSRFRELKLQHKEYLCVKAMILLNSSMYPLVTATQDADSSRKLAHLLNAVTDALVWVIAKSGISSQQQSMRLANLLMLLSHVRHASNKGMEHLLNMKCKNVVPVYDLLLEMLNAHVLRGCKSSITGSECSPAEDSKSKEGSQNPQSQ

On to `Cc1[nH]cnc1C[C@H]1CCc2c(C)c3ccccc3n2C1=O`, for which the AC50 was 8.03 µM (active) in assay [1]; 8.58 µM (active) in [2]; 11.6 µM (active) in [3]; 7.59 µM (active) in assay [4]; 7.21 µM (active) in assay [5].
Take `CC(C)CCO`: the result in assay [3], in assay [6], in [7], in assay [8], in assay [9] and in [10] was inactive.
With `CCCN(C1CCN(C(=O)C2CCNCC2)CC1)[C@@H]1CCc2ccc(OC)cc2C1`, the AC50 is 10.3 µM (active) in assay [1]; 3.7 µM (active) in assay [4]; 59.7 µM (active) in [6]; 87.3 µM (active) in assay [12]; 64.8 µM (active) in [8]. For the same compound, the result in assay [11], in assay [9] and in assay [10] was inactive.
Consider `CCn1nc(Cc2ccccc2)cc1C1CCN(C[C@H]2C[C@H](N(C)[C@@H](C(=O)O)C(C)C)C[C@@H]2c2cccc(F)c2)CC1`, for which the AC50 in assay [3] was 9.06 µM (active); in assay [5], 11 µM (active). Further, the call in assay [6], in assay [7], in assay [8], in assay [9] and in assay [10] was inactive.
Consider `CCCCCCc1ccc(O)cc1O`, for which the half-maximal activity concentration (AC50) in assay [3] was 10 µM (active); in assay [5], 12.8 µM (active). Further, the compound was called inactive in assay [4], in assay [11], in [9] and in assay [10].
As for `O=C(O)CC(O)C(=O)O` (stereo unspecified), in assay [3], the AC50 is 4.96 µM (active). The call in assay [6], in assay [12], in assay [8], in assay [9] and in assay [10] was inactive.
As for `O=C(O)c1cccc(Oc2ccccc2)c1`, the call in [5], in assay [7], in [8], in assay [9] and in [10] was inactive.
As for `CCCC(=O)OCC`, the call in [3], in assay [6], in assay [7], in assay [8], in assay [9] and in [10] was inactive.
On to `CC(C)CCCCCCCOC(=O)CCCCC(=O)OCCCCCCCC(C)C`, for which, in [3], the AC50 was 25 µM (active). The result in assay [5], in assay [13], in assay [14], in assay [8], in [9] and in [10] was inactive.
Take `CCOC(=O)COc1ccc2c(c1)CC(NCC(O)c1cccc(Cl)c1)CC2` (stereo unspecified): the result in [1], in assay [2], in assay [7] and in assay [9] was inactive. The AC50 was 0.124 µM (active) in [3]; 4.63 µM (active) in assay [4]; 0.312 µM (active) in assay [5]; 10.7 µM (active) and 10.3 µM (active) in [8].
Consider `CC[C@H]1CC[C@H](NCc2cc3c(cc2OC)[C@H]2C[C@H]2C(=O)N3C)[C@H](c2ccccc2)N1`, for which the AC50 in [2] was 25 µM (active); in assay [5], 11.3 µM (active). Moreover, the compound was classed as inactive in [6], in [7], in [12], in assay [8], in assay [9] and in assay [10]. In addition, the outcome in assay [15], in assay [16], in [17] and in assay [18] was inactive.
